Rows were chosen to be rich in hits. Some 10% of all compounds tested hit in one or more screens of this group.
Gal4-VP16 FLuc – Gal4-VP16 reporter inhibition counter-screen; Drosophila S2 Gal4-VP16 UAS-luciferase, luminescence, 20 h; Potency, µM (top dose mostly 53.6 µM), without a hit: top-dose activity, negative = inhibition, actives largely listed as inhibitors; 3.5% of 310,000 active; AID 2546;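 note: Gal4-VP16 expression switched on by copper sulfate through the metallothionein promoter; % is set by controls: 0 for no effect and ±100 for the full control effect; nearly all actives have a fitted effect of over 50% in size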
SW480 rereplic – inducers of DNA re-replication in SW480 colon cancer cells; SW480 DNA re-replication, Hoechst DNA content imaging, 48 h; Potency, µM (doses to about 46.1 µM), for the others: top-dose re-replication activation, hits mostly activators; 1.8% of 340,000 active; note: % of control where 0% means no effect; nearly all actives have a fitted effect of over 55% in size
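Image-based DNA-content assay: after two days of treatment, nuclei were labelled with the DNA dye Hoechst and imaged, and hits were compounds raising the count of nuclei showing high fluorescence intensity.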
KB-V1 cytotox – KB-V1 MDR subline cytotoxicity | 3.4% of 400,000 active | Potency, µM (series often up to 46.1 µM), most hits filed as cytotoxic | KB-V1 MDR cells viability, CellTiter-Glo, 72 h; note: % is set by controls: 0 for no effect and ±100 for the full control effect; nearly all actives have a fitted effect of over 60% in size
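Potencies derive from concentration-effect curves fitted to normalized luminescence (CellTiter-Glo) of KB-V1 cells treated for 72 h at 37 degrees C in phenol-red-free DMEM containing 10% FBS.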
KB-3-1 cytotox – kills parental KB-3-1 adenocarcinoma cells; KB-3-1 viability, CellTiter-Glo ATP luminescence, 72 h; Potency, µM (doses to about 46.1 µM), hits mostly cytotoxic; 1.4% of 400,000 active; AID 1347075; note: % is set by controls: 0 for no effect and ±100 for the full control effect; nearly all actives have a fitted effect of over 60% in size
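Multi-concentration cytotoxicity screen in KB-3-1 cells grown in DMEM lacking phenol red with 10% FBS. After 72 h at 37 °C with compound, ATP-dependent luminescence was recorded.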
RORgamma inh – ROR gamma (mouse) transcription inhibition. P51450. Drosophila S2 Gal4-RORgamma UAS-luciferase reporter, 20 h. Potency, µM (highest dose often 53.6 µM), inactives show at the top dose activity change, negative = inhibition, most hits filed as inhibitors. 5.4% of 310,000 active. AID 2551; note: % is set by controls: 0 for no effect and ±100 for the full control effect; nearly all actives have a fitted effect of over 60% in size
Target sequence (P51450 whole entry, looked up, the tested form may be a part): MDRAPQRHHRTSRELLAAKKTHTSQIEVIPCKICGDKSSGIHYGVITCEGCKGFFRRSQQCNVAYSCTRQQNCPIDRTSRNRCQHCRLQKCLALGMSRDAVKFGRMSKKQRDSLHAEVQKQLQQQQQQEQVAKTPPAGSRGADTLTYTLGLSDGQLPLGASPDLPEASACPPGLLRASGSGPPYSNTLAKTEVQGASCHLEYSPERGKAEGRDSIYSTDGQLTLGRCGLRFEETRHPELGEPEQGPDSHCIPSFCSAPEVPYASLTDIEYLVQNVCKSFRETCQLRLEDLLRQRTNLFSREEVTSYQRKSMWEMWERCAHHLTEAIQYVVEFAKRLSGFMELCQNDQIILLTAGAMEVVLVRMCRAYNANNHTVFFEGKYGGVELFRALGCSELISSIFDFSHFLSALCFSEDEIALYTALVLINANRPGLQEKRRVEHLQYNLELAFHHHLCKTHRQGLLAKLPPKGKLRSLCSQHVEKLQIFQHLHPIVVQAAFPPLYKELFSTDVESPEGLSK
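ROR gamma transcriptional activity was tracked as Gal4-UAS luciferase output in stably transfected Drosophila Schneider cells, with compound added 1 hr before 700 uM copper sulfate induction and a 20 hr ambient-temperature incubation.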
MCF10A rereplic – induces DNA re-replication in MCF 10a normal breast cells; MCF 10A DNA re-replication, Hoechst nuclear intensity, 48 h; Potency, µM (top dose mostly 46.1 µM), for the others: top-dose activity, positive = re-replication, usual class: activators; 2.9% of 350,000 active; note: % of control where 0% means no effect; nearly all actives have a fitted effect of over 50% in size
Numbers without * were called inactive; i = inactive; ? = inconclusive; . = no result given; ! = not confirmed by another sample; [ ] = remark or other dose. Calls come from the whole dose curve; as a rule, active = well fitted curve in the direction sought with a large enough effect; inconclusive = small, poorly fitted or top-dose-only effect, or another doubt; inactive = no such curve, though single readings can be large; an effect the other way counts as inactive or inconclusive. Potency is the fitted concentration of half-maximal effect.

SMILES	Gal4-VP16 FLuc	SW480 rereplic	KB-V1 cytotox	KB-3-1 cytotox	RORgamma inh	MCF10A rereplic
COc1cc(/C=C2\SC(N)=NC2=O)ccc1O	?	26%	?	?	7%	?
N#CCCn1c(=O)c(CCc2ccccc2)nc2cnc(N3CCOCC3)nc21	3%	.	.	.	2%	.
Cc1noc(-c2ccc(CSCCC(=O)O)cc2)c1NC(=O)OC(C)c1ccccc1Cl (stereo not drawn)	-11%	.	.	.	-1%	.
NS(=O)(=O)c1ccc(S(=O)(=O)N2CCN(C3CCCC3)CC2)cc1	-1%	-31%	i	i	2%	-21%
CCc1nnc(NC(=O)c2cc(-c3ccccc3)nn2-c2ccccc2)s1	?	-8%	i	i	10µM*	16%
CN1CCN(c2ccccc2NC(=O)c2ccc(N3CCCC3)c([N+](=O)[O-])c2)CC1	3%	11%	i	i	9%	2%
COc1ccc(NC(=O)C(c2ccc(C)cc2)N(C)C(=O)/C=C\c2ccc3c(c2)OCO3)cc1 (stereo not drawn)	.	.	i	i	.	.
COc1ccc2nc(N3C(=O)CNC3=S)sc2c1	5.6µM*	4%	5.8µM*	?	0.5µM*	?
COc1ccccc1CNC(=O)COC(=O)c1cnc(C)cn1	.	.	i	i	.	.
CC(=O)Nc1ccc(-c2ccnc3c2CC(C)(C(=O)Nc2ccc4c(c2)OCO4)O3)cc1 (stereo not drawn)	.	.	i	18µM*	.	.
CC1=C/C(=N\NC(=S)Nc2cccnc2)CC(C)(C)C1	3.2µM*	?	?	i	1.8µM*	?
Cc1nn(-c2ccc(NC(=O)c3ccncc3)cc2)c(C)c1Cl	7.9µM*	-3%	i	i	?	2%
O=[N+]([O-])c1cc(C(F)(F)F)ccc1N1CCN(S(=O)(=O)c2ccc3c(c2)CCCC3)CC1	-7%	-10%	5.2µM*	?	12%	-2%
O=C(Nc1ccc(OCc2cc(=O)n3c4c(sc3n2)CCCC4)cc1)c1cccc(F)c1	.	.	?	i	.	.
N/C(=N\c1nc2c(c(=O)[nH]1)CCC2)Nc1cccc2ccccc12	5%	0%	?	23µM*	5%	-8%
O=C1CN(C(=O)COc2ccc(Cl)cc2Cl)C(c2ccc(F)cc2)c2cc(F)ccc2N1 (stereo not drawn)	.	.	i	i	.	.
Cc1ccc2[nH]c(=O)c3cc(C(=O)N(C)c4ccc(C)c(C)c4)sc3c2c1	-6%	15µM*	i	i	0%	4.1µM*
O=C(NCCCc1nc2ccccc2n1Cc1ccccc1Cl)c1ccco1	.	.	?	i	.	.
CCCCc1ccc(NC(=O)COc2ccc(C(=O)Nc3ccccc3C)cc2)cc1	11µM*	.	.	.	?	.
COc1ccc(C2/C=C\CN(C(=O)c3ccc(C)cc3)C(C)C(=O)N2Cc2ccc(F)cc2)cc1 (stereo not drawn)	-18%	.	.	.	28%	.
CCOC(=O)c1c(Nc2cccc(C)c2)nnc(-c2ccccc2)c1-c1ccccc1	.	.	?	16µM*	.	.
COc1cc2ncnc(NCCc3ccccc3)c2cc1OC	-1%[10 µM]	-1%	?	?	-99%	3%
CCCC12CN3CC(CCC)(CN(C1)C3c1c(C)[nH]c(=O)[nH]c1=O)C2=O (stereo not drawn)	.	.	i	i	.	.
c1ccc(CC[n+]2ccncc2)cc1	.	.	i	i	.	.
COC(=O)c1ccccc1NC(=O)CSc1nc(-c2ccccc2)cc(C(F)(F)F)n1	.	.	i	i	.	.
SMILES	Gal4-VP16 FLuc	SW480 rereplic	KB-V1 cytotox	KB-3-1 cytotox	RORgamma inh	MCF10A rereplic
CN(Cc1ccccc1)c1nc2c(S(=O)(=O)c3cccc(Cl)c3)nnn2c2ccsc12	.	.	i	i	.	.
CC(C)c1ccc(C(=O)N2CCCC(c3cc(C(=O)Nc4ccc5c(c4)OCO5)no3)C2)cc1 (stereo not drawn)	.	.	?	i	.	.
CCOCCCNC(=S)NCCCNc1nc2c(C)cc(C)cc2cc1C#N	0%	-6%	i	i	-33%	-17%
COc1ccc(OC)c(NC(=S)N2CCN(C/C=C/c3ccccc3)CC2)c1	1%	-14%	i	i	2.8µM*	12%
CC(=O)N1CCc2cc(S(=O)(=O)CCC(=O)N3CCc4ccccc4C3)ccc21	11%	12%	i	i	4%	5%
O=C(Nc1nnc(-c2ccccc2Cl)s1)c1ccccc1F	-1%	-8%	i	i	-14%	?
O=C(NCc1ccc(Cl)cc1)c1ccc(OCC2CCCO2)cc1 (stereo not drawn)	-11%	-2%	16µM*	i	-9%	7%
Nc1nccnc1C(=O)OCC(=O)C12CC3CC(CC(C3)C1)C2	.	0%	i	i	.	-5%
CC(C)c1ccc(-n2cccc2/C=C2/C(=N)N3C=CSC3=NC2=O)cc1	16µM*	?	21µM*	?	7.1µM*	23µM*
Cn1c2ccccc2c(=O)c2ccc(C#CC3(O)CCCCC3)cc21	-61%	?	?	?	?	-4%
COc1cccc(NC(=O)/C=C\c2ccc(Cl)cc2)c1	-16%	.	.	.	-3%	.
CCCOc1ccc(N2C(=O)CC(N3CCC(C(=O)OCC)CC3)C2=O)cc1 (stereo not drawn)	-2%	2%	i	i	10%	15µM*
Cc1ccn2cc(-c3cccc(NC(=O)CCC(=O)O)c3)nc2c1	10µM*	-8%	i	i	7.1µM*	-8%
Clc1ccc2nc(-c3cccc(SC4CCCCC4)c3)c(NCc3ccccc3)n2c1	.	-2%[9.22 µM]	i	i	.	?
CCCNC(=O)C1(C)CCN(C(=O)c2cccnc2Oc2ccccc2)C1 (stereo not drawn)	.	.	i	i	.	.
O=C1c2ccccc2-n2c1nc1ccccc1c2=O	4%	1.2µM*	?	?	?	8%
CCOC(=O)c1c(/N=C/N(C)C)sc(/C=N/Nc2ccccc2)c1-c1ccccc1	-16%	?	i	i	-11%	21µM*
O=C(NCc1ccccn1)C1CCN(S(=O)(=O)N2CCC3(CC2)OCCO3)CC1	-1%	12µM*!	i	i	-26%	?
CC[C@H](C)[C@@H]1NC(=O)[C@@H](CC(C)C)NC(=O)[C@H](C(C)C)NC(=O)[C@H]2CSSC[C@H](NC1=O)C(=O)N2	.	.	i	1.2µM*	.	.
Cc1ccc(-n2cnc3cc(NCc4cccs4)ccc32)cc1	?	7%	?	i	-7%	13%
CCC(=O)Nc1nc(CC(=O)Nc2ccccc2)cs1	13%	-2%	26µM*	i	-1%	6%
CCOC(=O)Nc1ccc2c(c1)N(C(=O)CCN1CCOCC1)c1ccccc1S2	6%	-6%	i	i	?	?
COc1cc(NS(=O)(=O)c2ccc(OC)c(C)c2C)c(OC)cc1Cl	6.3µM*	5.6µM*	i	3.3µM*	?	?

High-throughput results (PubChem BioAssay)
